# Assay outcomes from PubChem.
# In the library only some 4.2% were active in any assay of this set; here they are far more common.
# hcDAF-12 act: activates DAF-12 receptor from parasite H. contortus | HEK293 hcDAF-12 lit1-tk-luc reporter, luminescence; 0% DMSO, 100% Δ7-dafachronic acid | activation, % at 6.8 µM | 370,000 compounds, 1.4% hits;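 active means activation above the mean of all tested compounds plus 3 SD, cut at about 5.5% in these data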;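 further: 100% = response to 3 µM Δ7-dafachronic acid high control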
# hgDAF12 agonist: activates the H. glycines DAF-12 receptor ligand-binding domain. HEK293 GAL4-hgDAF12 UAS-luciferase reporter, agonist luminescence; normalized to butyrate control. activation, % at 6.8 µM. 370,000 compounds, 1.8% hits;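 active means activation above a cutoff set at the mean of all screened compounds plus 3 SD, cut at about 10% in these data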;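 further: 0% = DMSO wells and 100% = sodium butyrate wells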
# ssDAF-12 act: activators of S. stercoralis DAF-12 nuclear receptor; HEK293 ssDAF-12/GRIP1 lit1-tk-luc reporter, luminescence; % of 3 µM dafachronic acid response; activation, % at 6.8 µM; 370,000 compounds, 1% hits; AID 652126;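 active means activation above the mean over all tested compounds plus 3 SD, cut at about 0.9% in these data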;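 further: 0% = DMSO-only wells and 100% = 3 µM delta7-dafachronic acid wells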
# SMARCA2 activ: activators of SMARCA2 function; MG213 cells, MMTV-luciferase reporter, dexamethasone, overnight; activation, % at 9.1 µM; 370,000 compounds, 1% hits; AID 652017; in the data active means activation above about 7.8%;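 further: 0% = vehicle wells and 100% = reference activator wells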
# DAX1 StAR inh: DAX1 (NR0B1) inhibition, primary screen. HEK293T StAR-luciferase reporter, SF-1/DAX-1 repression relief. inhibition, % at 6.8 µM. 370,000 compounds, 1.1% hits. AID 652010;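 active means inhibition above the mean over all tested compounds plus 3 SD, cut at about 3.6% in these data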;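 further: 0% = DAX-1 cells with DMSO and 100% = cells lacking DAX-1 with DMSO; higher inhibition means more luminescence from relief of DAX-1 repression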
# SMARCA2 conf: confirmation of SMARCA2 (BRM) function activators. shares compounds with SMARCA2 activ. MG213 cells, MMTV-luciferase with dexamethasone, luminescence, overnight; MG213 cells expressing E1A, Rb sequestered; DMSO wells 0%, reference activator 100%. 3,500 compounds, 30% hits. activation, % at 9.1 µM. AID 652260;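 active means activation above its plate's cutoff, the mean activation of tested wells plus 3 SD, cut at about 7.9% in these data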
# GAL4-VP16 Luc: activates GAL4-VP16 luciferase, flagging SMARCA2 activator hits | shares compounds with SMARCA2 activ | HEK293 GAL4-VP16 pG5luc reporter, luciferase luminescence; scaled: DMSO wells 0%, SAHA wells 100% | activation, % at 9.1 µM | 3,500 compounds, 41% hits;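 active means activation above the solvent-only control well mean plus 3 SD, averaged across control plates, cut at about 5.2% in these data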
# * = called active by the depositor; nt = no result given.
SMILES,hcDAF-12 act,hgDAF12 agonist,ssDAF-12 act,SMARCA2 activ,DAX1 StAR inh,SMARCA2 conf,GAL4-VP16 Luc
Cc1cccc(OCc2cc(-c3ccccc3)no2)c1C,1,3,-1,8.9*,1,8,6.5*
CN(C)c1nn2c(-c3ccccc3)nnc2o1,2,-2,-1,8.8*,0,0,3
O=C(CNc1cccc(Cl)c1)c1ccc(Br)cc1,0,2,0,8.9*,0,9.8*,-1
C=CCn1c(SCC(=O)c2ccc(-c3ccccc3)cc2)nnc1-c1ccc(OC)cc1,-3,-2,-2,-2,-2,nt,nt
CC(C)(C)C(=O)Nc1nnc(SCC(=O)Nc2ccc3c(c2)OCO3)s1,-1,2,-1,13*,0,-5,2
CCOC(=O)c1c(NC(=O)COC(=O)CCCOc2ccc(OC)cc2)sc(C(=O)N(C)C)c1C,0,2,-1,8.3*,2,-1,0
O=C(NN1CCOCC1)c1cc(Cl)ccc1Cl,-1,1,0,0,-1,nt,nt
O=c1[nH]cnc2cc(-c3ccc(Br)cc3)sc12,-2,10,0,10*,1,5,3
Cc1ccc(-c2nc(N/N=C/c3ccccc3[N+](=O)[O-])c3ccccc3n2)cc1,4,9,0,8.2*,1,2,8.2*
CCCCC[C@@H](C)N1C[C@H](COCc2ccccc2)Oc2cc(N3CCC[C@@H]3CO)ccc2S1(=O)=O,0,-1,-1,-4,-1,nt,nt
OCCN(Cc1ccccc1)Cc1ccc(Cl)cc1Cl,0,0,-2,8.2*,0,-3,-1
COc1ccc(C2=Nc3ccccc3N(C(=O)c3ccncc3)C2C(=O)NC(C)(C)C)cc1 (stereo unspecified),1,6,-1,16*,3,-2,1
Cc1ccc(-c2onc3ccc(Br)cc23)cc1,2,0,0,-2,1,nt,nt
CCCCCCN1C[C@H](n2cc(COC(=O)c3ccccc3)nn2)[C@@H](O)C[C@@H]1c1ccc(C)cc1,-1,1,-1,-4,-1,nt,nt
Cc1ccc(/C=C2/C(=O)c3ccc(C(=O)O)cc3C2=O)o1,2,-1,-1,-3,0,nt,nt
CC(=O)c1ccc(NC(=O)CSc2nc(=O)cc(N)n2-c2ccccc2)cc1,4,6,-1,8.6*,0,7,8.8*
COc1cccc(CNC(=O)CN2CCCc3ccccc32)c1OC,0,2,-1,2,-1,nt,nt
COC(=O)C12C=C3CC(C4CC4)=C3C(=O)N1Cc1[nH]c3ccccc3c1C2 (stereo unspecified),4,0,0,0,-2,nt,nt
COc1ccccc1C(=O)NC1CCCCN(C)C1=O (stereo unspecified),-1,-4,-1,3,0,nt,nt
CCCC[C@@H](CCCc1ccc(F)cc1)CCC(=O)N(c1ccccc1)c1ccccc1,1,0,-1,0,0,nt,nt
CC1CN(S(=O)(=O)c2cccc(C(=O)NN3CCN(C)CC3)c2)CC(C)O1 (stereo unspecified),-4,-2,0,9.1*,0,1,1
CCc1ccccc1NC(=O)C1CCCN1S(=O)(=O)c1ccc2c(c1)n(C)c(=O)c(=O)n2C (stereo unspecified),2,-1,0,8.0*,0,-2,0
CN(C)c1cccc(/C=C2\CC3(OC(=O)C4CCCC4)CCCN2C3)c1 (stereo unspecified),1,-1,-1,-2,0,nt,nt
Cc1ccccc1C(=O)OCCN1CCOCC1,2,3,0,8.3*,1,1,1
C#Cc1ccc(NC(=O)C2(C)CCN2C(=O)CC(c2ccccc2)c2ccccc2)cc1 (stereo unspecified),-2,1,-2,-1,-2,nt,nt
Cc1nc2ccc3nc(NC(=O)c4ccco4)sc3c2s1,4,6,-1,6,2,nt,nt
CCCCCOC(=O)c1[nH]c2c(c1C)C(=O)C(C(=O)OC)C(C)C2 (stereo unspecified),-3,6,-1,2,-1,nt,nt
CCC(C)c1ccc(OCCN2CCCC2)cc1 (stereo unspecified),0,2,-1,9.2*,0,3,1
O=C(C[C@H]1C[C@H](C(=O)N2CCOCC2)[C@@]2(CCC3CCCC3)c3[nH]c4cc(-c5ccco5)ccc4c3CCN2C1=O)NCC12CC3CC(CC(C3)C1)C2,0,-1,-1,-3,0,nt,nt
